In the library only some 11% were active in any assay of this set; here they are far more common.
PNC inhibitor – inhibitors of perinucleolar compartment assembly | PC3M PTB-GFP, PNC prevalence imaging, 16 h; hits give low values | activity change (PNC), negative = inhibition, % at 10 µM | actives 3.1% (n = 140,000) | AID 2417;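 active means readout at or below -70, meaning at least 70% loss of cells showing the perinucleolar compartment, a nuclear body marking cancer cells; inconclusive means readout between -30 and a set limit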;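 further: plate controls were DMSO wells for no effect and camptothecin positive control wells for full effect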
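PC3M cells stably expressing PTB-GFP, 750–1000 cells/well, treated 16 h at 37 °C with compound (23 nl of library stock), in duplicate. After paraformaldehyde fixation and Hoechst stain, imaged at 20x; PNC prevalence scored by image analysis.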
ALDH1A1 block – blocks purified human ALDH1A1 activity. P00352. Purified ALDH1A1, NADH fluorescence, propionaldehyde substrate. Potency, µM (top dose mostly 75.3 µM), inactives show top-dose activity, negative = inhibition, usual class: inhibitors. actives 7.3% (n = 220,000);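 further: potency means the concentration at half of the fitted maximal effect; plate controls were no enzyme wells and a reference inhibitor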
Target sequence (P00352 whole entry, looked up): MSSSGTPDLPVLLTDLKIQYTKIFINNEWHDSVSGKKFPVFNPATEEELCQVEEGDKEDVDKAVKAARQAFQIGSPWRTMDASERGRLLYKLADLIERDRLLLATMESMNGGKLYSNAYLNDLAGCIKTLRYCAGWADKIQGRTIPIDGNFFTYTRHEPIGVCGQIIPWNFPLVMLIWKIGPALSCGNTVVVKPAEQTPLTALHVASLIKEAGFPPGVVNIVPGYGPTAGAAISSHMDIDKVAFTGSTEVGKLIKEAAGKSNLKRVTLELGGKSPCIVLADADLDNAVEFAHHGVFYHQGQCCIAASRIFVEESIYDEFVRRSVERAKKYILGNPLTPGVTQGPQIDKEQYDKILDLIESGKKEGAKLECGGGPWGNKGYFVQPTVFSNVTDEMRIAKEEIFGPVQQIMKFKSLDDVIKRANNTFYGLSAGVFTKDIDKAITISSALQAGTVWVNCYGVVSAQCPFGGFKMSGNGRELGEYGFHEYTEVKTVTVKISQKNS
KDM4E inh – JMJD2E (human) inhibition; B2RXH2; actives 1.6% (n = 230,000); Potency, µM (highest dose often 57.1 µM), inactives show at the highest dose activity change, negative = inhibition, usual class: inhibitors; AID 2147; JMJD2E catalytic domain, FDH-coupled NADH fluorescence (FDH is formaldehyde dehydrogenase);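 further: potency means the concentration at half of the fitted maximal effect; 0% = wells with enzyme and -100% = buffer wells without enzyme; nearly all actives have a fitted effect of over 50% in size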
HPGD block – inhibitors of human 15-hydroxyprostaglandin dehydrogenase (HPGD). Potency, µM, for the others: top-dose activity change, negative = inhibition, most hits filed as inhibitors. actives 4.3% (n = 150,000). AID 894. P15428. purified HPGD, NADH fluorescence kinetic, PGE2 substrate; further: potency means the concentration at half of the fitted maximal effect
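20 nM HPGD preincubated 15 min at room temperature with compound in 50 mM Tris-HCl pH 8, 0.01% Tween 20. Started with 1 mM NAD+ and 30 uM prostaglandin E2; NADH fluorescence (360/450 nm) read 5 times over 30-s intervals, last minus first.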
Starred values were filed as active, the others as inactive; ? = inconclusive; . = not tested or not shown; [ ] = another dose, or the depositor's remark. Unless noted, the call rests on the fitted dose curve; in most records, active means well fitted inhibition curve with a large enough effect (not every such curve was filed as active); inconclusive means small, poorly fitted or top-dose-only effect, or another doubt; inactive means no such curve, though single readings can be large or run the other way. Unless noted, on the % scale 0 is the no-effect control and ±100 the full control effect.

SMILES | PNC inhibitor | ALDH1A1 block | KDM4E inh | HPGD block
O=C(O)C=C1C2CC3CC(C2)CC1C3 | -82* | -1% | 0% | 5%
N#CC1=C(N)N2C(=C(C#N)C1c1ccccc1)Sc1ccccc12 (configuration not stated) | 28 | ? | -12% | -13%
CC(C)c1cc(CNC(=O)CC2C(=O)NCCN2CC2CCCCC2)on1 (configuration not stated) | . | ? | -24% | .
COc1cc(/C=C2/SC(=O)N(Cc3ccccc3Cl)C2=O)ccc1OCc1ccncc1 | 26 | 0.45µM* | 4% | 1%
COc1cc(-c2nnc(SCC(=O)c3ccc(C)cc3)o2)cc(OC)c1OC | ? | 28µM* | 2% | -6%
CC(C)CCNC(=O)CSc1nc2ccccc2s1 | . | 18µM* | 1% | .
CC(=O)C(Cc1ccccc1)NC(=O)CCl (configuration not stated) | . | 22µM* | ? | .
COc1ccc(-n2c(C)cc(C(=O)COC(=O)Cn3cnc4ccccc43)c2C)cc1 | -27 | 13µM* | -3% | -29%
Brc1cccc(CSc2nnc(-c3ccncc3)o2)c1 | . | -6% | 11% | .
CCCCn1c(SC(C)C(N)=O)nc2cc(C(=O)OC)ccc2c1=O (configuration not stated) | -1 | 0.6µM* | 16% | -15%
CC(C)C(=O)N(c1ccc(F)cc1)C1C=CS(=O)(=O)C1 (configuration not stated) | -2 | 28µM* | 5% | .
CCOC(=O)c1sc2ncn(/N=C/c3ccccn3)c(=O)c2c1C | 30 | ? | -1% | -15%
O=C(COc1nsnc1N1CCOCC1)N/N=C/c1ccccc1O | -2 | ? | ? | ?
Cc1nc2ncnn2c(N2CCN(C(=O)Cc3cccs3)CC2)c1C | -15 | 7.9µM* | -6% | -23%
COc1ccc(NC(=O)c2cccc(-n3cnnn3)c2)cc1 | -26 | 0% | -4% | .
Cc1cc(C)nc(/N=C(\N)Nc2ccc(C(C)C)cc2)n1 | . | . | -8% | .
CCCOc1cc(C)nc(-c2ccccc2O)n1 | -19 | 10µM* | -4% | .
O=C(c1cccc(Br)c1)N1CCN(C(=O)c2cccc(Br)c2)CC1 | 176 | 16µM* | 6% | -4%
Nc1nc(NCc2ccco2)nc(N2CCCC2)c1[N+](=O)[O-] | . | 4µM* | -4% | .
COc1cc2[nH]c(Cl)c([N+](=O)[O-])c2cc1OC | . | . | 13µM* | .
Cc1cc2c(=O)n(Cc3ccco3)c(SCC(=O)NCc3ccco3)nc2s1 | -2 | 7.9µM* | 1% | -18%
Cc1ccc(NC(=O)C2CC(=O)n3ncnc3N2)cc1C (configuration not stated) | . | ? | -4% | .
COc1ccccc1NC(=O)C1=C(C)Nc2nnnn2C1c1ccccc1OC (configuration not stated) | 12 | -6% | -14% | -6%
O=C(CSc1nc2ccccc2s1)N/N=C/c1ccccc1C(=O)O | . | 8% | 9% | .
Cc1ccc(-c2c(C(=O)NCc3ccccc3)oc(=O)c3ccccc23)cc1 | ? | ? | 5% | -2%
SMILES | PNC inhibitor | ALDH1A1 block | KDM4E inh | HPGD block
C[C@H](Cc1ccccc1)Nc1ncnc2c1ncn2[C@@H]1O[C@H](CO)[C@H](O)[C@H]1O | . | 26% | 9% | ?
CCN1C/C(=C/c2cccs2)c2nc3ccccc3c(C(=O)O)c2C1 | . | . | 25µM* | .
COc1cc(CCC(C)=O)ccc1OC(=O)c1c(F)cccc1Cl | . | -8% | -10% | .
Cc1cc(C(F)F)n2ncc(C(=O)NC3CCCCCC3)c2n1 | 19 | 13µM* | -43% | 22µM*
COCc1cc(C)nc(Nc2ccc(C)c(C)c2)c1C#N | -6 | 28µM* | -7% | .
CCOC(=O)c1c(C)nn(Cc2cccc(Cl)c2)c1N | ? | 7% | 0% | 28µM*
CC(C)NC(=O)CSc1nnc(-c2ccc(C(C)(C)C)cc2)n1C | -100* | 6% | 14% | -5%

From PubChem
